The assay in a line: reversal of MRP1-mediated doxorubicin resistance, primary screen, H69AR cells, doxorubicin co-treatment (AID 602).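 For differential viability (reversal): larger differential means the compound sensitizes cells more to doxorubicin.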 The following applies: CellTiter-Glo, 72 h, at 10 µM; for differential viability (reversal): stronger effect = higher value. For orientation: ATP-based viability assays read luminescence as a measure of living cells.
The mark [1] stands for this setting: H69AR cells + 2 uM doxorubicin, measured here: viability with 2 uM doxorubicin, stronger effect = lower value.
Where [2] appears, read: H69AR cells, measured here: cytotoxicity without doxorubicin.

Molecules are shown by their SMILES. Hit rate of the full screen: of about 85,000 compounds, about 35 (0.04%) were called active. This is one part of a sample in which actives are shown more often than they occur.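 Rule for the calls: active = viability drop by adding the cancer drug above about 55%, with treated viability meeting a 40% cutoff (limit read from the data); inactive = the rest, inconclusive results apart.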

The viability is a read-out of living cells in per cent, often relative to untreated cells.

On to `Cc1cccc(N2CCN(C(c3ccc(N(C)C)cc3)c3nnnn3C(C)(C)C)CC2)c1C` (stereo unspecified), for which, for the setting “H69AR cells + 2 uM doxorubicin”, the differential viability (reversal) was 2.35% (inactive). For the same molecule, the viability under setting [1] was 81% and the viability under setting [2] was found to be 83.3%.
As for `COC(=O)/C(NC(C)=O)=C(\C)c1ccc(Cl)cc1`, the differential viability (reversal) (H69AR cells + 2 uM doxorubicin) was -15.7% (inactive). Also, the viability came out at 118% under setting [1] and 102% under setting [2].
As to `O=C(Nc1nnc(SCc2ccccc2)s1)c1ccco1`, the differential viability (reversal) (H69AR cells + 2 uM doxorubicin) is 5.76% (inactive). The viability worked out at 90.2% under setting [1] and 96% under setting [2].
With `CCN(c1ccccc1)S(=O)(=O)c1ccc(NC(=O)C(C)(C)C)cc1`, the differential viability (reversal) (H69AR cells + 2 uM doxorubicin) was -29.8% (inactive). Moreover, the viability runs as follows: under setting [1], 64.7%; under setting [2], 34.8%.
As for `COC(=O)c1ccc(Sc2ccc(F)cc2)c(N)c1`, for the setting “H69AR cells + 2 uM doxorubicin”, the differential viability (reversal) was 11.2% (inactive). In addition, the viability was found to be 97.4% under setting [1] and 109% under setting [2].
Regarding `COc1cc(OC)nc(NC(=O)CCl)n1`, the differential viability (reversal) (H69AR cells + 2 uM doxorubicin) was 4.9% (inactive). Further, the viability by setting is: under setting [1], 93.8%; under setting [2], 98.7%.
Take `COc1cccc(OC)c1C(=O)Nc1ccc(N2CCCCC2)cc1`: the differential viability (reversal) (H69AR cells + 2 uM doxorubicin) is 15% (inactive). Moreover, the viability reads like this: under setting [1], 90.1%; under setting [2], 105%.
`CC(C)(C)NC(=O)Cn1c(SCC(=O)Nc2nccs2)nc2ccccc21`: for the setting “H69AR cells + 2 uM doxorubicin”, the differential viability (reversal) is 7.96% (inactive). The viability under setting [1] was 84.5% and the viability under setting [2] was found to be 92.5%.
In the same order, the values of `O=c1cc(CN2CCN(c3cccc(Cl)c3)CC2)c2cc3c(cc2o1)CCCC3` are 36.9% (inactive), 82.6% and 120%.
On to `Cc1ccc(SCCC(=O)OCC(=O)Nc2ncc(Cl)cc2Cl)cc1`, for which the differential viability (reversal) (H69AR cells + 2 uM doxorubicin) is 6.94% (inactive). The viability was found to be 72.7% under setting [1] and 79.6% under setting [2].
As for `COc1ccc(N2CCN(C(=O)CCc3nc(-c4ccc(C)cc4)no3)CC2)cc1`, for the setting “H69AR cells + 2 uM doxorubicin”, the differential viability (reversal) is 16.8% (inactive). The viability by setting is: under setting [1], 81.6%; under setting [2], 98.4%.
The like results for `COCCn1c(=S)[nH]c2cc(C(=O)NCCc3ccc(OC)c(OC)c3)ccc2c1=O` were, in that order, 2.26% (inactive), 75.8% and 78.1%.
The like results for `CS(=O)(=O)N(CC(=O)Nc1ccc(Cl)c(Cl)c1)C1CCCCC1` were, in that order, -18.2% (inactive), 34.8% and 16.6%.
As for `Cc1cccc(C)c1OC(=O)CSc1nnc(-c2ccccc2)o1`, the differential viability (reversal) (H69AR cells + 2 uM doxorubicin) is 9.93% (inactive). Also, the viability runs as follows: under setting [1], 88.5%; under setting [2], 98.4%.
Regarding `CCOC(=O)c1cnn(Cc2ccccc2Cl)c1N`, the differential viability (reversal) (H69AR cells + 2 uM doxorubicin) was 4.58% (inactive). In addition, the viability is, setting by setting: under setting [1], 91.6%; under setting [2], 96.2%.
Consider `CCOc1cc2[nH]c(=S)n(CCN3CCCCC3C)c(=O)c2cc1OCC` (stereo unspecified), for which the differential viability (reversal) (H69AR cells + 2 uM doxorubicin) is 3.92% (inactive). Further, the viability reads like this: under setting [1], 78.5%; under setting [2], 82.5%.
In the same order, the values of `Cc1cc2nc(C)n(CCCNC(=O)Nc3ccccc3)c2cc1C` are 7.8% (inactive), 83.9% and 91.7%.
In the case of `CCC(C)NC(=O)c1cc(Cl)ccc1OC` (stereo unspecified), under “H69AR cells + 2 uM doxorubicin”, the differential viability (reversal) was 6.89% (inactive). For the same molecule, the viability is, setting by setting: under setting [1], 83.6%; under setting [2], 90.5%.
With `CCC(O)CNc1nc(-n2nc(C)cc2C)nc2sc3c(c12)CC(C)(C)OC3` (stereo unspecified), the differential viability (reversal) (H69AR cells + 2 uM doxorubicin) is -4.15% (inactive). Also, the viability reads like this: under setting [1], 48.8%; under setting [2], 44.6%.
`O=C(c1ccc(Cl)c(Cl)c1)N1CCCC1`: under “H69AR cells + 2 uM doxorubicin”, the differential viability (reversal) is -4.92% (inactive). Moreover, the viability by setting is: under setting [1], 100%; under setting [2], 95.3%.
As for `O=c1c2ccccc2nc2n1C1(CCCCC1)Cc1ccccc1-2`, the differential viability (reversal) (H69AR cells + 2 uM doxorubicin) was -4.43% (inactive). The viability by setting is: under setting [1], 88.2%; under setting [2], 83.7%.
As to `Cc1ccc(NC(=O)Nc2ccc3oc(C)nc3c2)cc1`, the differential viability (reversal) (H69AR cells + 2 uM doxorubicin) was -17% (inactive). In addition, the viability by setting is: under setting [1], 91.5%; under setting [2], 74.5%.

The values are drawn from PubChem BioAssay AID602 (SRMLSC, 2007).
